# Screens from PubChem.
# VDR inh: inhibitors of human vitamin D receptor | P11473 | VDR-SRC2-3 peptide fluorescence polarization, 2 h | Potency, µM, inactives show max response, negative = inhibition, usual class: inhibitors | hit rate 0.93% among 400,000; note: potency is the fitted concentration of half-maximal effect
#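 Measured by FP: displacement of SRC2-3 coactivator peptide from VDR by library compounds, following a two-hour ambient incubation.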
# PLK1 PBD block: inhibitors of human PLK1 polo-box domain binding; Plk1 PBD binding of FITC phosphopeptide, fluorescence polarization; Potency, µM, inactives show max response, negative = inhibition, hits mostly inhibitors; hit rate 2.8% among 360,000; note: potency is the fitted concentration of half-maximal effect; series mostly up to about 57 µM; nearly all actives have a fitted effect of over 65% in size
# PI4K2A inh: blocks human PI4K2A kinase activity. Q9BTU6. purified PI4K2A, ADP-Glo luminescence, 1 h; stronger effect = lower value. activity change, negative = inhibition, % at 76.9 µM. hit rate 0.13% among 420,000. AID 1346378; in the data active = activity change below about -50%; inconclusive = mostly about -30% to -49%;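 note: -100% = wells without enzyme as full effect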
#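 In this quantitative HTS, ADP production by PI4K2A was quantified luminescently after 1 h at ambient temperature; 100 microM adenosine served as plate-quality control.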
# KAT2A inh: inhibitors of human GCN5L2 histone acetyltransferase; Q92830; GCN5L2 HAT assay, ThioGlo1 CoA-SH fluorescence; Potency, µM (highest dose often 58.9 µM), inactives show at the highest dose activity change, negative = inhibition, hits mostly inhibitors; hit rate 0.21% among 390,000; AID 504327; note: potency is the fitted concentration of half-maximal effect
#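 GCN5L2 (20 nM) in 50mM HEPES pH 7.5, 0.1mM EDTA, 0.01% Tween-20 preincubated 15 min with compounds at room temperature. Reaction started with H3(1-25) 75uM, acetyl-CoA 70uM, ThioGlo1 50uM; CoA-thiol fluorescence (Ex340/Em540) read at 0 and 20 min.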
# GLS inhibitor: glutaminase GLS (human) inhibition | O94925 | GLS enzymatic activity, qHTS titration | Potency, µM (highest dose often 45.5 µM), without a hit: top-dose activity change, negative = inhibition, actives largely listed as inhibitors | hit rate 0.21% among 410,000 | AID 624170; note: potency is the fitted concentration of half-maximal effect
# Target sequence (O94925 whole entry, looked up): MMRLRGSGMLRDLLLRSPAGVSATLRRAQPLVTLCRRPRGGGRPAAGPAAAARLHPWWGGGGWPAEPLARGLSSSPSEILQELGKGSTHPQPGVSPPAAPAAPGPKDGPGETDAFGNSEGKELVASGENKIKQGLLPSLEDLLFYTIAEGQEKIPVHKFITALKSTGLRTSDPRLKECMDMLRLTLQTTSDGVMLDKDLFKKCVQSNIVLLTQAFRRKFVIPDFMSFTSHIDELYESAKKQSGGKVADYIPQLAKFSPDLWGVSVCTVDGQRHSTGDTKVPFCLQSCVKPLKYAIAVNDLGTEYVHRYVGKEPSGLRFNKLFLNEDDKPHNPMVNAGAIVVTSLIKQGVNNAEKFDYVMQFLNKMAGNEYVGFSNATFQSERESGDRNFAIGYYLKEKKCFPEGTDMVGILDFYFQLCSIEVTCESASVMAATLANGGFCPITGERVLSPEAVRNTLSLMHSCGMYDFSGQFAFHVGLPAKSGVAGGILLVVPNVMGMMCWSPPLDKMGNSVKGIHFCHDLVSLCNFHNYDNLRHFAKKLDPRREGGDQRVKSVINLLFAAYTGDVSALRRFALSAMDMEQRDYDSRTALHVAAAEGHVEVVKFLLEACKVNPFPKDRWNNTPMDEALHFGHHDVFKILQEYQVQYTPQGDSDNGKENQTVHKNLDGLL
#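 hKGA in 45 mM KH2PO4 pH 8.2, 0.02% Tween-20 with pin-transferred compounds; 1 mM L-glutamine (stock) plus glutamate oxidase/HRP/Amplex Red coupling added. Fluorescence read initially and after 30 min at RT.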
# Starred values were filed as active, the others as inactive; u = inconclusive; x = not tested or not shown; ! = not active in a repeat; [ ] = dose if it differs, or a comment. In the library only some 3.1% were active in any assay of this set; here they are far more common. Unless noted, calls come from the whole dose curve; as a rule, active = well fitted curve in the direction sought with a large enough effect; inconclusive = small, poorly fitted or top-dose-only effect, or another doubt; inactive = no such curve, though single readings can be large; an effect the other way counts as inactive or inconclusive. Unless noted, % is set by controls: 0 for no effect and ±100 for the full control effect.
SMILES,VDR inh,PLK1 PBD block,PI4K2A inh,KAT2A inh,GLS inhibitor
CCCCNC(=O)C[C@H]1C[C@@]2(C(=O)OC)C(=C[C@H](C(C)C)O[C@@H]2C2CC2)N(Cc2ccc(Cl)cc2Cl)C1=O,x,x,-1,x,x
COc1ccc(CN(Cc2ccco2)c2cnc(S(C)(=O)=O)nc2C(=O)Nc2ccc(C)c(Cl)c2)cc1,2%,x,-2,-20%,-7%
C=C(C)C(=O)C1CCCCC1,-4%,x,x,x,x
Cc1ccc(S(=O)(=O)n2ccc(-c3c(-c4ccc(F)cc4)noc3C)n2)cc1,x,x,-1,x,x
CCOC(=O)c1cccc(NC(=O)CN(C)S(=O)(=O)c2ccco2)c1,x,x,1,x,x
O=C1N/C(=N/Nc2ccccc2)S/C1=C\c1ccccc1,45µM*,21µM*,0,u,13%
O=C(NCCCn1ccnc1)c1cc(-c2cccs2)on1,-6%,-4%,1,2.2µM*,11%
O=C1CCCC2=C1C(c1ccc(Br)cc1)c1c([nH]c(=S)[nH]c1=O)N2 (stereo unspecified),u,27µM*,-8,u,13µM*
C=CCN1CCc2nc(N)sc2CC1,u,-22%,-4,0%,38%
CCc1ccccc1NC(=O)CSC1=C(C#N)C(c2ccc(O)c(OC)c2)C2=C(CCCC2=O)N1 (stereo unspecified),-13%,11µM*,1,-1%,u
CN1CCN(C(=O)CCN2C(=O)/C(=C\c3ccc(Cl)cc3Cl)SC2=S)CC1,2%,42µM*,0,-10%,-4%
O=C(NCCc1ccc(Cl)cc1)c1cc(-c2ccccn2)nc2ccccc12,-24%,19µM*,0,-5%,4%
Cc1ccccc1OC(=O)n1c(=S)oc2cc(Cl)ccc21,-9%,13µM*,0,-24%,11%
ClN=C1C=CC=CC1=NCl,x,11µM*,u,x,10µM*
CN(C)c1ccc(N/C=C/C(=O)c2ccccc2)cc1,79µM*,9%,u,-7%,8%
Brc1ccc2[nH]c3nc(SCCN4CCOCC4)nnc3c2c1,7%,-7%,12,-14%,21%
N=C1C(c2ccccc2)=C(O)CN1c1cccc(S(=O)(=O)N2CCOCC2)c1,u,17µM*,7,-7%,3%
COc1ccc(OC)c(S(=O)(=O)Nc2c(F)cccc2F)c1,16%,-13%,-2,-3%,3%
NC(=O)C1CCN(C(=O)CC(c2ccccc2)c2ccccc2)CC1,-10%,-16%,-6,32µM*,4%
CC1=C(C(=O)Nc2ccccc2F)C(c2cccs2)C2=C(CCCC2=O)N1 (stereo unspecified),u,24µM*,-3,-6%,3%
O=c1c2sc3ccccc3c2n(Cc2ccc(F)cc2)c(=O)n1Cc1ccco1,-9%,x,-2,2%,13%
O=C1CCCCCN1C(=O)c1ccc(C(=O)N2CCCCCC2=O)cc1,-2%,30µM*,-2,-4%,0%
CC(=O)C1=C(C)NC(SCC(=O)c2ccccc2)=C(C#N)C1c1ccco1 (stereo unspecified),x,x,x,-11%,x
O=S1(=O)C=C(Sc2nc3ccccc3s2)c2ccccc21,13µM*,2.7µM*,-14,-1%,1%
Cc1cc(NS(=O)(=O)c2ccc(NC(=O)COc3c(C)cc(Br)cc3C)cc2)no1,-1%,-21%,1,-5%,7.9µM*
SMILES,VDR inh,PLK1 PBD block,PI4K2A inh,KAT2A inh,GLS inhibitor
O=C(NCc1ccccc1)c1ccc(-c2ccccc2C(F)(F)F)o1,112µM*!,-5%,2,-1%[88.6 µM],-9%
O=C(Nc1ccc(/C=C/c2ccc(NC(=O)c3cc(S(=O)(=O)O)c4cccnc4c3O)cc2S(=O)(=O)O)c(S(=O)(=O)O)c1)c1cc(S(=O)(=O)O)c2cccnc2c1O,x,x,x,x,-117%
N#C/C(=C\c1ccncc1)c1nc2ccccc2[nH]1,0%,-2%,4,-23%,0%
O=Cc1cnc(N2CCCCC2)s1,7%,2%,-4,-4%,-2%
COc1ccccc1NC(=S)N1CCN(c2ccccn2)CC1,-21%,-15%,7,-1%,16%
COc1ccc2ccccc2c1C=Nn1c(-c2n[nH]c3c2CCC3)n[nH]c1=S,x,x,-4,x,x
Cc1ccc(C)n1-c1sc2c(c1C(=O)O)CCCC2,-14%,17µM*,-2,u,6%
Cc1ccc(S(=O)(=O)C(CNC(=O)C(=O)NCCc2ccccc2)c2cccs2)cc1 (stereo unspecified),4%,x,3,-3%,1%
O=c1c2ccccc2nc(SCc2ccccc2)n1Cc1ccco1,-5%,-10%,-1,-11%,-4%
CCOC(=O)c1c(Nc2cccc(C)c2)nnc(-c2ccccc2)c1-c1ccccc1,-6%,x,7,-13%,-10%
Cc1ccccc1N=C1NC(=O)/C(=C/c2cccn2-c2cccc(C(=O)O)c2)S1,-12%,17µM*,3,-2%,4%
CCOC(=O)Cn1c2ccc(F)cc2c2nc(C)sc21,u,-7%,-1,3%,2%
c1csc(-c2nn3c(C4CCCCC4)nnc3s2)c1,-17%,0%,-1,x,-2%
c1ccc(Cc2nnc3sc(-c4cccs4)nn23)cc1,u,15µM*,3,-10%,u
CN(C)CCC1(c2ccc(Cl)cc2)Cc2ccccc2C(=O)O1 (stereo unspecified),1%,x,x,0%,x
O=C(O)Cc1ccc(-c2ccccc2-c2ccccc2)cc1,-14%,-19%,1,2%,-9%
CCCCNC(=O)C[C@H]1C[C@@]2(C(=O)OC)C(=C[C@H](C3CCCC3)O[C@@H]2C)N(Cc2cccc3ccccc23)C1=O,x,x,-5,x,x
Cc1nc2c(nc1C)C(=O)c1ccccc1C2=O,5%,-2%,-56*,x,-4%
Cc1ccc([C@@H]2CC=C(C(=O)O)[C@H](c3cccc(Cl)c3)N2S(=O)(=O)c2ccccc2C)cc1,u,u,-6,u,8%
CN(C)c1ccc(C(c2nnnn2C(C)(C)C)N2CCN(C(=O)c3ccco3)CC2)cc1 (stereo unspecified),16µM*,-2%,-9,-3%,26%
Cc1ccc(NC(=O)c2ccc(F)c(S(=O)(=O)NCCc3ccccc3)c2)cc1F,12%,x,4,-5%,10%
N#CCC[C@H]1CC[C@]2(CCCN(Cc3ccc(Br)cc3)C2)O1,x,x,-3,x,x
CN(C)c1ccc(N/C=C/C(=O)C(C)(C)C)cc1,16µM*,-3%,-3,-6%,21%
CCN(CC)CC(O)CCCCCCCCC(=O)OC (stereo unspecified),-5%,6%,0,-12%,-3%
Cn1c(=O)c2c(ncn2Cc2ccccc2)n(C)c1=O,-25%,27µM*,1,2%,2%
